# A selection: hits, their analogues and other compounds. The true share with any hit is near 4.1%.
# NSD2 HMT inh – NSD2 histone methyltransferase inhibitors, primary screen, biochemical, AlphaScreen, single concentration, set 2 | 310,000 compounds, 0.54% hits | NSD2 peptide methylation, 120 min | inhibition, % at 12.5 µM | AID 743445, 2014; in the data active means inhibition above about 50%
# ALR inh – inhibitors of human ALR sulfhydryl oxidase, primary screen, biochemical, H2O2 detection, HRP-luminol luminescence, single point; purified ALR, DTT oxidation; 290,000 compounds, 3.8% hits; AID 485317, 2010; inhibition, % (test concentration not listed); FAD-linked sulfhydryl oxidase ALR (Homo sapiens), P55789;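 active means mean replicate inhibition above about 79%, with every replicate also reaching it, limit read from the data; inconclusive means only one of the two criteria met; inactive means mean below limit and not every replicate reaching it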
# Target sequence (P55789 whole entry, looked up): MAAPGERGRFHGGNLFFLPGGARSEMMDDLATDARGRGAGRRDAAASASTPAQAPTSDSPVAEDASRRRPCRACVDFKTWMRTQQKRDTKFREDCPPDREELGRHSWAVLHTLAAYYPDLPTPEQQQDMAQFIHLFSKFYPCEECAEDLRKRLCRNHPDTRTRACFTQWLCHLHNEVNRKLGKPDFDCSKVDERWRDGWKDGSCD
# HIV Env fusion – inhibitors of HIV-1 Env-driven cell-cell fusion, primary screen, HeLa-JRFL effector, CEM21 target cells, luciferase. inhibition, % at 12.3 µM. 360,000 compounds, 1.1% hits. AID 651610, 2012;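 active means mean replicate inhibition score of at least 50 and every replicate individually at or above 50; inconclusive means only one of the two criteria met; inactive means mean below 50 and not all replicates reaching 50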;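 further: 0% = plate neutral controls and 100% = maraviroc near 300 nM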
# PglD DTNB – C. jejuni PglD acetyltransferase inhibitors, primary screen, biochemical, DTNB colorimetric, single point; AID 602405, 2012; inhibition, % at 12.5 µM; purified PglD enzyme, DTNB colorimetric CoA detection; 360,000 compounds, 0.098% hits; UDP-N-acetylbacillosamine N-acetyltransferase PglD (Campylobacter jejuni); in the data active means inhibition above about 16%, passing the limit was not always enough; inconclusive means no clear call, values can overlap the other calls
# Casp6 inh – human caspase-6 inhibitors, primary screen, biochemical, VEID-R110 fluorescence, single point, set 2; purified caspase-6, Z-VEID-R110 cleavage fluorescence; inhibition, % at 12.5 µM; 350,000 compounds, 0.53% hits; AID 686996, 2013;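 active means mean inhibition across replicates at least about 35%, with every replicate also reaching that limit, limit read from the data; inconclusive means only one of the two criteria met; inactive means neither criterion met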;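 further: 0% = median of neutral control wells and 100% = no fluorescence left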
# Target sequence (P55212 24-179 limits assumed): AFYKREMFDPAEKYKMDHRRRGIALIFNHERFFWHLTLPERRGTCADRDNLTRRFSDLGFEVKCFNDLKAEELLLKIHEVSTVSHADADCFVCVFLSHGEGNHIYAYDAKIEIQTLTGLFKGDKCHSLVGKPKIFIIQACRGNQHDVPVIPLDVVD
# Target sequence (P55212 194-293 limits assumed): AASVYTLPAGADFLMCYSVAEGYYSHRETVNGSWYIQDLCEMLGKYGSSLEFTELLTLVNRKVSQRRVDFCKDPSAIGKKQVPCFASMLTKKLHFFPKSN
# F508del corr – F508del CFTR correction, initial screen, CFBE line, single point. CFBE cells, YFP halide quenching; stimulated with forskolin plus potentiator P3; % fluorescence drop versus neutral controls. activity (quench increase), % at 7.58 µM. 350,000 compounds, 0.36% hits;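 active means mean added fluorescence quench of at least 8% versus neutral control, with both replicates also reaching 8%; inconclusive means only one of the mean or replicate conditions met; inactive means mean below 8% and not both replicates reaching 8%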;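 further: cells transiently co-express mutant CFTR-F508del with the halide-sensitive YFP; corrector assay measuring rescue of mutant channel to the surface after 24 h compound exposure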
# * hit, by the source's call; ? = inconclusive; / = no result shown; [ ] = remark or other dose.
SMILES,NSD2 HMT inh,ALR inh,HIV Env fusion,PglD DTNB,Casp6 inh,F508del corr
O=C(Nc1cccc(Cl)c1)N[C@@H]1CC[C@@H](CCNC(=O)C2CCCC2)O[C@H]1CO,/,/,-4.4[16.7 µM],0.7,-0.2,-1.9
S=c1[nH]nc(-c2c[nH]c3ccccc23)o1,0.9,97.9*,-0.9,-5.3,-1.6,2.5
COc1ccccc1CNC(=O)C[C@H]1C[C@@H]2c3cc(NC(=O)C4CCOCC4)ccc3O[C@@H]2[C@@H](CO)O1,/,/,-7.3[16.7 µM],-1.1,2.0,0.6
Cc1ccc2nc(C)cc(N/N=C/c3cccnc3)c2c1,3.4,99.3*,-11.0,/,-0.8,-1.7
Cc1ccc(C2=NC3(CCCC3)N=C2SCC(=O)Nc2ccc3c(c2)OCCO3)cc1,/,98.9*,21.8,2.6,-1.6,1.4
C(=N\N1CCOCC1)/c1cn(-c2ccccc2)nc1-c1ccccc1,6.6,5.5,-8.0,0.0,0.9,-2.3
CCc1cc(SC#N)cc(C)c1NC(=O)CCl,-13.7,98.4*,-66.8,/,11.2,/
CCc1c(O)nc(SCC(=O)Nc2ccc(C)cc2)n(C2CCCCC2)c1=O,-0.1,98.5*,/,-3.1,-2.3,-2.1
COc1ccc(-n2c(SCC(=O)Nc3ccccc3)nnc2-c2ccoc2C)cc1,7.3,95.7*,-79.8,-3.0,/,/
Cc1[nH][nH]c(=O)c1C(c1c(C)[nH][nH]c1=O)c1cn(Cc2ccc(F)cc2)c2ccccc12,88.1*,-4.1,/,-2.0,/,/
O=S(=O)(c1cccc(-c2cn3cc(Cl)ccc3n2)c1)N1CCOCC1,-2.8,32.5,-61.4,-0.5,/,/
Cn1cnc(S(=O)(=O)N2CC[C@@H]3[C@H]2c2cc(C#CC4CCCC4)ccc2N[C@@H]3CO)c1,/,/,/,/,0.9,-0.7
Cc1cc(NC(=O)CS(=O)(=O)c2cn(Cc3ccccc3Cl)c3ccccc23)no1,/,-0.8,89.9*,2.8,/,/
Nc1nnnn1/N=C/c1ccc(O)cc1,-1.3,95.7*,-7.9,0.1,/,/
COc1ccccc1C#Cc1ccc2c(c1)O[C@@H](CN(C)Cc1ccncc1)[C@H](C)CN([C@@H](C)CO)S2(=O)=O,/,/,32.7[16.7 µM],-0.6,0.2,2.5
Cc1ccc(OC(=O)COc2ccccc2C)c(-n2nc3ccccc3n2)c1,-2.5,96.3*,-120.3,2.9,/,/
COc1ccccc1NC(=O)N(C)C[C@H]1Oc2ncc(C#CCC(C)C)cc2C(=O)N([C@H](C)CO)C[C@H]1C,/,/,13.8[16.7 µM],1.1,1.8,-1.1
Cc1nnc(SCC(=O)Nc2ccc(OC(F)F)c(Cl)c2)n(N)c1=O,-1.6,99.0*,-24.9,7.8,0.5,-2.9
C[N+]1(CC(=O)NNc2c3ccccc3nc3ccccc23)CCOCC1,10.7,98.7*,11.5,/,-2.7,-0.3
CC1=CC(=O)C2=C(C)CCC3C(C)C(=O)OC3C12 (stereo not given),/,/,/,-2.0,-0.6,-0.3
Cc1[nH]nc(-c2ccc(O)cc2O)c1-c1ccc(Cl)cc1,2.1,81.8*,2.1,2.0,/,/
COCCNC(=O)C[C@H]1CC[C@H](NC(=O)NC2CCCC2)[C@@H](CO)O1,/,/,-22.6[16.7 µM],-0.6,4.7,-2.6
Oc1cc(O)cc(-c2cc3ccc(O)cc3o2)c1,/,99.0*,/,-2.2,1.4,-0.6
OCCCc1n[nH]c(=S)n1-c1ccccc1,-0.1,36.7,-13.6,/,0.6,4.0
Cc1ccc(NC(=O)COc2ccc(-n3cnnn3)cc2)cc1C,18.8,-10.6,/,-5.6,/,/
SMILES,NSD2 HMT inh,ALR inh,HIV Env fusion,PglD DTNB,Casp6 inh,F508del corr
Cc1occc1-c1nnc(SCC(=O)Nc2ccccn2)o1,-1.5,24.0,-15.2,/,4.0,-3.4
CCOC(=O)/C=C1\Nc2ccccc2SC1=O,19.4,/,112.9*,-4.1,/,/
CCCCc1c(-c2ccccc2OC)ncn1Cc1ccc(OC)cc1,/,/,61.2*,/,1.6,1.3
COC(=O)C1=C(N)Oc2cc(C)n(CC3CCCO3)c(=O)c2C1c1ccccc1OC (stereo not given),5.0,-0.2,/,-1.6,/,/
C[C@@H]1CN([C@H](C)CO)C(=O)c2cccc(NC(=O)c3ccncc3)c2O[C@H]1CN(C)Cc1ccc(Cl)c(Cl)c1,/,/,74.9*[16.7 µM],0.8,5.0,-4.7
O=C(c1cccc(F)c1)N1CC(=O)N2[C@H](CO)[C@@H](c3ccc(-c4cccnc4)cc3)[C@H]2C1,/,/,/,/,-0.3,1.7
CCN(CCCNC(=O)C1CCN(S(=O)(=O)N2CCC3(CC2)OCCO3)CC1)c1ccccc1,1.4,98.8*,/,-2.2,/,/
CCOC(=O)C1CCCN(C(=O)c2ccc3c(=O)n(CCOC)c(=S)[nH]c3c2)C1 (stereo not given),-0.7,/,65.6*,-5.7,/,/
O=C(C[C@H]1C[C@@H]2c3cc(NC(=O)NC4CCCC4)ccc3O[C@@H]2[C@H](CO)O1)NCc1ccc(Cl)cc1,/,/,/,1.0,-5.8,-0.4
COC(=O)c1ccc(/C=N/Nc2nc3ccccc3[nH]2)cc1,6.6,51.0,-22.9,/,-4.8,-2.3
Cc1[nH]nc2ncc(C(=O)c3ccccc3O)cc12,6.7,3.7,64.3*,3.8,/,/
CO[C@H]1CN(C)C(=O)c2cc(NC(C)=O)ccc2OC[C@H](C)N(C(=O)c2ccncc2)C[C@@H]1C,/,/,27.4[16.7 µM],0.3,6.1,-0.8
CCNC(=O)C[C@H]1CC[C@@H]2[C@@H](COc3ccc(NC(=O)Nc4cccc(F)c4)cc3C(=O)N2C)O1,/,/,-20.8[16.7 µM],1.3,3.0,1.5
C[C@H](CO)N1C[C@H](C)[C@H](CN(C)C(=O)C2CC2)Oc2cc(C#CCN(C)C)ccc2S1(=O)=O,/,/,2.8[16.7 µM],/,/,2.1
O=C(C1CCOCC1)N1[C@H](CO)[C@@H]2c3ccccc3NC[C@@H]21,/,/,/,-0.5,/,-1.2
COCCNC(=O)CS(=O)Cc1nc(-c2ccccc2C)oc1C (stereo not given),/,98.4*,/,-5.6,-0.3,5.2
COC(=O)c1ccc(NC(=O)CSCC(=O)OCC(=O)c2ccc(Br)cc2)cc1,2.2,99.5*,-42.2,-5.4,/,/

# Source: PubChem
